Test results from the supplement of paper PMC6555819.

What was measured:
Assay in all cases: PBM binding z-score (relative to random genomic background probes); higher = stronger binding; sequences stand for … in GC…GCGATTGACAGCGTAGAATGAAGG
[1] = tested on: FXR:RXRa (NR concentration 270 nM, RXRa partner concentration 90 nM)
In short: (§1)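 Scanned fluorescence from custom Agilent 4×180K protein-binding microarrays was regression-normalized. Binding z-scores use random background probes as reference. Ligand-free nuclear receptor dimers were incubated on the arrays for 1 h and detected with antibodies against each partner (one per run).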

[2] = tested on: LXRa:RXRa (NR concentration 270 nM, RXRa partner concentration 90 nM)
In short: as §1

[3] = tested on: LXRa homodimer (NR concentration 270 nM)
In short: as §1

[4] = tested on: LXRb:RXRa (NR concentration 270 nM, RXRa partner concentration 90 nM)
In short: as §1

[5] = tested on: LXRb homodimer (NR concentration 270 nM)
In short: as §1

[6] = tested on: PPARa:RXRa (NR concentration 270 nM, RXRa partner concentration 90 nM)
In short: as §1

[7] = tested on: PPARg:RXRa (NR concentration 180 nM, RXRa partner concentration 90 nM)
In short: as §1

[8] = tested on: PPARg:RXRa 270nM:90nM, anti-RXR (NR concentration 270 nM, RXRa partner concentration 90 nM)
In short: as §1

[9] = tested on: PPARg:RXRa 30nM:10nM, anti-RXR (NR concentration 30 nM, RXRa partner concentration 10 nM)
In short: as §1

[10] = tested on: PPARg:RXRa 90nM:30nM, anti-RXR (NR concentration 90 nM, RXRa partner concentration 30 nM)
In short: as §1

[11] = tested on: PPARg:RXRa DBDmut IVT, anti-RXR (DBD mutation: RXRa K156A/R161A, NR concentration 270 nM, RXRa partner concentration 90 nM)
In short: as §1

[12] = tested on: PPARg:RXRa IVT, anti-PPARg (NR concentration 270 nM, RXRa partner concentration 90 nM)
In short: as §1

[13] = tested on: PPARg DBDmut:RXRa IVT, anti-PPARg (DBD mutation: PPARg1 K132A/R137A, NR concentration 270 nM, RXRa partner concentration 90 nM)
In short: as §1

[14] = tested on: PPARg DBDmut IVT, anti-PPARg (DBD mutation: PPARg1 K132A/R137A, NR concentration 270 nM)
In short: as §1

[15] = tested on: PPARg homodimer (NR concentration 180 nM)
In short: as §1

[16] = tested on: PXR:RXRa (NR concentration 270 nM, RXRa partner concentration 90 nM)
In short: as §1

[17] = tested on: PXR homodimer (NR concentration 270 nM)
In short: as §1

[18] = tested on: RARa:RXR (NR concentration 270 nM, RXRa partner concentration 90 nM)
In short: as §1

[19] = tested on: RARa homodimer (NR concentration 270 nM)
In short: as §1

[20] = tested on: RARb:RXRa (NR concentration 270 nM, RXRa partner concentration 90 nM)
In short: as §1

Row | Sequence | PBM binding z-score [1] | PBM binding z-score [2] | PBM binding z-score [3] | PBM binding z-score [4] | PBM binding z-score [5] | PBM binding z-score [6] | PBM binding z-score [7] | PBM binding z-score [8] | PBM binding z-score [9] | PBM binding z-score [10] | PBM binding z-score [11] | PBM binding z-score [12] | PBM binding z-score [13] | PBM binding z-score [14] | PBM binding z-score [15] | PBM binding z-score [16] | PBM binding z-score [17] | PBM binding z-score [18] | PBM binding z-score [19] | PBM binding z-score [20]
1 | CGAAATAGGTCATCCAGGACAGTGAATACATTGA | 5.99 | 4.69 | 1.25 | 3.8 | 0.842 | 5.87 | 7.32 | 6.78 | 4.39 | 6.21 | 7.78 | 7.89 | 2.68 | 2.13 | 2.1 | 3.15 | 1.18 | 3.92 | 1.27 | 4.59
2 | CCTGCTAGGTCAATGGACAGCTAAAGCAGCTCGC | 2.71 | 2.11 | -0.488 | 1.29 | -0.325 | 2.73 | 1.63 | 2.17 | 0.0027 | 1.05 | 3.92 | 3.11 | -0.347 | -0.89 | 0.928 | 0.497 | -0.327 | 1.2 | -0.377 | 3.75
3 | TCTATTAGTTGAAGGGCTACCGACGAGTCCGTTT | 0.932 | 0.924 | 0.312 | 0.431 | 0.511 | 0.594 | -0.151 | 2.01 | 3.62 | 2.96 | 2.41 | 0.0404 | 0.251 | -0.451 | 1.24 | 0.647 | 0.375 | 0.611 | 1.16 | 0.525
4 | GCTAGCAGGCCATTAGGGTCACTCAATGACGGGC | 1.78 | 1.35 | -0.158 | 1.47 | -0.982 | 2.54 | 1.2 | 1.3 | -0.267 | 0.446 | 1.02 | 1.61 | -0.521 | -1.36 | 0.4 | 2.86 | 1.38 | 2.85 | -0.0554 | 2.42
5 | ATCTCTAGGTAACAAGTTCAGTGACAGAGAGGAC | 0.767 | 0.889 | 0.72 | 0.57 | 0.85 | 1.52 | 1.61 | 2.21 | 0.948 | 1.88 | 3.59 | 3.2 | 1.48 | 1.17 | 1.56 | 1.61 | 1.61 | 1.11 | 1.47 | 1.81
6 | CCGACTGGGGCATAAGGTTACCATCAGCCAGCCC | 0.308 | 1.43 | -0.15 | 0.516 | -1.51 | 1.9 | 2.3 | 2.99 | 1.18 | 2.32 | 2.93 | 3.1 | -0.916 | -1.26 | 0.425 | 0.317 | -0.375 | 1.06 | -0.135 | 1.37
